Assay [1] in a line: AP1 Signaling Pathway (AID 357).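 Further: ME-180 reporter cells stimulated with EGF at its EC50 level; on the % scale 0 is the no-effect control and ±100 the full control effect.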 To be noted: ME-180 AP-1-bla reporter, EGF-induced, beta-lactamase ratio, 5 h. A digest of the protocol: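 AP-1-bla ME-180 cells, Opti-MEM + 0.5% dialyzed FBS, plated overnight 37 °C. Cpd titration + EC50 EGF, 5 h 37 °C. CCF4 2.5 h RT; ex 405, em 460/530 ratio → %activity, AC50.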
Assay [2] is described as follows: NFAT Signaling Pathway (AID 444).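 Further: carbachol stimulus at about its EC50 of 1 µM final; on the % scale 0 is the no-effect control and ±100 the full control effect.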 To be noted: Jurkat NFAT-bla M1, carbachol, beta-lactamase ratio, 5 h. A digest of the protocol:
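Jurkat cells with NFAT-driven β-lactamase reporter and co-expressed M1 receptor, stimulated with carbachol (final 1 uM, ~EC50), compound titration, 5 h at 37 °C. CCF4 loaded 1 h at RT; 460/530 nm ratio gave %activity and AC50.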

Assay [3] can be described thus: Stat Signaling Pathway (AID 446).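 Further: ME-180 cervical cancer cells given 40 pM IL-6 alongside compound; SIE-controlled beta-lactamase reporter measured as 460/530 nm FRET emission ratio; on the % scale 0 is the no-effect control and ±100 the full control effect.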 To be noted: ME-180 (cervical carcinoma) SIE beta-lactamase reporter, IL-6 stimulated, 5 h; series mostly up to 17.2 µM. A digest of the protocol:
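IL-6/STAT signaling read in ME-180 cells via an SIE beta-lactamase reporter. Stimulus was 40 pM IL-6 (its AC50) for 5 hrs, so both activation and inhibition register.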

The target of assay [4] is Glucocorticoid receptor (Homo sapiens) (UniProt P04150). Briefly: GR-EFC Redistribution (AID 451; calls by dose curve; further: potency means the concentration at half of the fitted maximal effect). To be noted: CHO-K1 GR-EFC translocation, beta-gal luminescence, 2 h. The procedure, abridged: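 CHO-K1 cells expressing nuclear EA and GR-ED fragments of b-gal; compounds titrated up to 46 uM final, 2 h at 37 C. GR nuclear translocation read as complemented b-gal luminescence after 1 h RT detection.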

The target in assay [5] is Mitogen-activated protein kinase 10 (Mus musculus) (UniProt Q61831). Briefly: JNK3 AlphaScreen Assay (AID 530).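 Further: kinase came from lysate of stimulated human HepG2 cells; signal reports phosphorylation of biotinylated GST-cJun 1-79 at Ser73 with 10 µM ATP; on the % scale 0 is the no-effect control and ±100 the full control effect.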 To be noted: JNK3 lysate, c-Jun phosphorylation; series mostly up to 57.1 µM. The procedure, abridged: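 Pre-activated (IL-1β/TNFα) JNK3 in HepG2 lysates phosphorylates biotin-GST-cJun(1-79), 10 uM ATP; anti-phospho-cJun(Ser73) AlphaScreen read at room temperature, pH 7.6 Tris buffer. Compounds pre-incubated 15 min as titrations.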
For orientation: Bead proximity is the source of the signal in Alpha formats.

Assay [6] addresses Cytochrome P450 1A2 (Homo sapiens) (UniProt P05177). Briefly: p450-cyp1a2 (AID 410; calls by dose curve;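 further: -100% = full effect of reference inhibitor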). To be noted: recombinant CYP1A2, luciferin-ME demethylation, luminescence; series mostly up to 57 µM. The procedure, abridged:
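Luminescent readout of luciferin formed from Luciferin-ME by human CYP1A2; data normalized against complete inhibition by 57 uM furafylline. Enzyme 20nM, substrate 100uM at Km, 100mM KPO4 buffer, 60 min reaction at room temperature.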

A short description of assay [7]: Cell Viability - BJ (AID 421; calls by dose curve;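 further: potency means the concentration at half of the fitted maximal effect; cells exposed to compound for 40 hours at 37 °C before readout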). To be noted: BJ fibroblast viability, qHTS. A digest of the protocol:
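Quantitative HTS: ATP depletion in BJ cells after 40 hr compound exposure in complete culture medium, detected with CellTiter-Glo; AC50 from standard Hill fits.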
A general note: Quantitative high-throughput screening tests each substance at several concentrations.

Assay [8] in a line: Cell Viability - Jurkat (AID 426;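 active means dose-dependent loss of cell ATP signal giving a full or clear fitted curve, ranked by lower potency value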; further: potency means the concentration at half of the fitted maximal effect). To be noted: qHTS. A digest of the protocol: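 qHTS, 1536-well; Jurkat E6-1, 5000 cells/well, complete medium; cpd 40 hr, 37 °C; CellTiter-Glo 20 min RT; luminescence. AC50 by Hill fit.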
Assay [9] is described as follows: Cell Viability - Hek293 (AID 427;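 active means compounds whose dose-response curve shows a full or clear partial loss of cell viability, called from curve shape rather than a numeric limit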;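 further: potency means the concentration at half of the fitted maximal effect; cells exposed to compound for 40 hours at 37 °C before reading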). To be noted: qHTS. The procedure, abridged:
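AC50 values derive from Hill-modelled concentration-response of ATP-based luminescence, normalized between DMSO-only and 100 uM tamoxifen controls. Cells were exposed in complete culture medium for 40 hr at 37 °C before detection.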

Assay [10] in a line: Cell Viability - HepG2 (AID 433; calls by dose curve;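 further: potency means the concentration at half of the fitted maximal effect; potency for ATP loss meaning cytotoxicity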). To be noted: qHTS. The procedure, abridged: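 HepG2 hepatocellular carcinoma cells (1500/well) were treated with compounds for 40 h at 37 °C in complete medium; intracellular ATP was read by CellTiter-Glo luminescence. Data were normalized to DMSO and 100 uM tamoxifen, and AC50 came from Hill fits.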
A short description of assay [11]: Cell Viability - MRC5 (AID 434; calls by dose curve;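 further: potency means the concentration at half of the fitted maximal effect; potency reflects cytotoxicity seen as loss of intracellular ATP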). To be noted: MRC5 lung fibroblast viability, qHTS. A digest of the protocol: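 MRC5 normal human lung fibroblasts, 1500 cells/well, exposed to compound for 40 hr at 37 C. Cellular ATP was read by CellTiter-Glo luminescence; data normalized to DMSO and 100 uM tamoxifen, with AC50 from Hill fits.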
Assay [12] in a line: Cell Viability - SK-N-SH (AID 435; calls by dose curve;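 further: potency means the concentration at half of the fitted maximal effect; compound exposure lasted 40 h at 37 °C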). To be noted: SK-N-SH neuroblastoma cell viability qHTS. A digest of the protocol:
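SK-N-SH human neuroblastoma cells (1500/well) were exposed to compounds in complete medium for 40 h at 37 °C, and intracellular ATP was then measured by CellTiter-Glo luminescence. AC50 was taken from Hill fits, normalized to DMSO and 100 uM tamoxifen.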

A short description of assay [13]: Cell Viability - N2a (AID 540; active means well fitted curve in the direction sought with a large enough effect; an effect the other way counts as inactive or inconclusive;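 further: plate controls were DMSO alone for no effect and tamoxifen control for full effect; nearly all actives have a fitted effect of over 45% in size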). To be noted: N2a mouse neuroblastoma cell viability; series mostly up to 92.2 µM. A digest of the protocol: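 Luminescent ATP signal (CellTiter-Glo, 20 min at room temperature) served as the viability read-out after N2a cells were treated with compounds for 40 hours at 37 °C. Concentration-response data were fitted to the Hill equation for AC50.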

The nature of assay [14]: Cell Viability - NIH 3T3 (AID 541; active means well fitted curve in the direction sought with a large enough effect; an effect the other way counts as inactive or inconclusive;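 further: plate controls were DMSO alone for no effect and tamoxifen positive control for full effect; nearly all actives have a fitted effect of over 25% in size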). To be noted: NIH 3T3 cell viability, qHTS; activity change, negative = cytotoxicity: at 92.2 µM (top of the series). The procedure, abridged: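 Luminescent ATP signal (CellTiter-Glo) served as the viability read-out after NIH 3T3 cells were exposed to compounds over a concentration range for 40 hr at 37 °C. Hill-equation modelling of concentration-response data gave AC50.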

The nature of assay [15]: Cell Viability - HUV-EC-C (AID 542; active means well fitted curve in the direction sought with a large enough effect; an effect the other way counts as inactive or inconclusive; further: on the % scale 0 is the no-effect control and ±100 the full control effect; nearly all actives have a fitted effect of over 35% in size). To be noted: HUV-EC-C endothelial cell viability, qHTS; series mostly up to 92.2 µM. A digest of the protocol: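 qHTS cytotoxicity: HUV-EC-C, 1000 cells/well, 5 hr settle, compound 40 hr 37 °C, CellTiter-Glo, luminescence. AC50 via Hill equation.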
A short description of assay [16]: Cell Viability - H-4-II-E (AID 543; active means well fitted curve in the direction sought with a large enough effect; an effect the other way counts as inactive or inconclusive; further: on the % scale 0 is the no-effect control and ±100 the full control effect; nearly all actives have a fitted effect of over 35% in size). To be noted: H-4-II-E rat hepatoma viability; series mostly up to 92.2 µM. The procedure, abridged:
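Luminescent ATP signal (CellTiter-Glo) served as the viability read-out, with cytotoxicity seen as a concentration-dependent ATP drop. Cells were treated for 40 hours in complete medium. AC50 values derive from Hill-equation modelling.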

Assay [17] in a line: Cell Viability - SH-SY5Y (AID 544; active means well fitted curve in the direction sought with a large enough effect; an effect the other way counts as inactive or inconclusive;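 further: 0% = DMSO alone and -100% = 100 µM tamoxifen; nearly all actives have a fitted effect of over 55% in size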). To be noted: SH-SY5Y neuroblastoma cell viability; series mostly up to 92.2 µM. A digest of the protocol:
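Luminescent ATP read-out (CellTiter-Glo) measures loss of viable SH-SY5Y neuroblastoma cells after 40 hr compound exposure at 37 °C. AC50 values derive from standard Hill modelling of qHTS concentration-response data.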

A short description of assay [18]: Cell Viability - Renal Proximal Tubule (AID 545; active means well fitted curve in the direction sought with a large enough effect; an effect the other way counts as inactive or inconclusive;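 further: 0% = DMSO only and -100% = 100 µM tamoxifen; nearly all actives have a fitted effect of over 40% in size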). To be noted: renal proximal tubule cells viability, primary cells of rat origin; activity change, negative = cytotoxicity: at 91.7 µM (top of the series). The procedure, abridged:
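Primary rat renal proximal tubule cells (1000/well) were treated with compounds for 40 hr at 37 °C in complete medium. Intracellular ATP was measured by CellTiter-Glo luminescence, and AC50 values came from Hill-equation fits of concentration-response data.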

Assay [19] concerns the target Glucocorticoid receptor (Homo sapiens) (UniProt P04150). Briefly: GR-GFP Redistribution (AID 450;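 active means compounds whose dose series gives a full or clear partial fitted curve of increased nuclear translocation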; further: potency means the concentration at half of the fitted maximal effect). To be noted: U2OS GR-GFP nuclear translocation, laser cytometry, 2 h.

Where “and” joins values, the source holds several entries; their conditions need not be identical. Identical values can stand only once. Unmarked numbers belong to inactive results. Results filed as inconclusive are left out. Calls of active or inactive are those of the source. Unless noted, the call rests on the fitted dose curve; in most records, active means well fitted curve in either direction with a large enough effect (not every such curve was filed as active); inconclusive means small, poorly fitted or top-dose-only effect, or another doubt; inactive means flat fitted curve, though single readings scatter.

Chain of Glucocorticoid receptor (Homo sapiens) (P04150 whole entry, looked up, the tested form may be a part): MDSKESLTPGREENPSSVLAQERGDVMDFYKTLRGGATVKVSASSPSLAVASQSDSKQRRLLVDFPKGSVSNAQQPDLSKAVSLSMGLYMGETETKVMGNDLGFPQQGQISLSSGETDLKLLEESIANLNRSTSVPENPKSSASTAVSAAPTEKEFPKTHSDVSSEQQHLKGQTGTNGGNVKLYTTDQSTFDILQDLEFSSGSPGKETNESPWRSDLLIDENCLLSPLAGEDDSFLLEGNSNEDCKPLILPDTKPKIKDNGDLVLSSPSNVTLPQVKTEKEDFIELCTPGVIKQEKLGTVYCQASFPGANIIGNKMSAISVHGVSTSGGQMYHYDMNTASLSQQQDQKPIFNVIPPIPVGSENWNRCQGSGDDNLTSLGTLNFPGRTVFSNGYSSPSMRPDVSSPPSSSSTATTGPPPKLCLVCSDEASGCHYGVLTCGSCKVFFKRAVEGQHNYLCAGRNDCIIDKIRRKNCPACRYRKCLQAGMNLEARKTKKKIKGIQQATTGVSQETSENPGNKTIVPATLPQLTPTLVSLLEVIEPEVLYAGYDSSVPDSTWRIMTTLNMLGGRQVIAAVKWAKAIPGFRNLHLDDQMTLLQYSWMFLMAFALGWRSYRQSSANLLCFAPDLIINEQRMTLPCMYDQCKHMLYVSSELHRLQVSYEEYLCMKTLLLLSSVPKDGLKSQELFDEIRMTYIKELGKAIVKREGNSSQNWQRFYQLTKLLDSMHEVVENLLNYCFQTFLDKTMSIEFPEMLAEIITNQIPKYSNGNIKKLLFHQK
Chain of Cytochrome P450 1A2 (Homo sapiens) (P05177 whole entry, looked up): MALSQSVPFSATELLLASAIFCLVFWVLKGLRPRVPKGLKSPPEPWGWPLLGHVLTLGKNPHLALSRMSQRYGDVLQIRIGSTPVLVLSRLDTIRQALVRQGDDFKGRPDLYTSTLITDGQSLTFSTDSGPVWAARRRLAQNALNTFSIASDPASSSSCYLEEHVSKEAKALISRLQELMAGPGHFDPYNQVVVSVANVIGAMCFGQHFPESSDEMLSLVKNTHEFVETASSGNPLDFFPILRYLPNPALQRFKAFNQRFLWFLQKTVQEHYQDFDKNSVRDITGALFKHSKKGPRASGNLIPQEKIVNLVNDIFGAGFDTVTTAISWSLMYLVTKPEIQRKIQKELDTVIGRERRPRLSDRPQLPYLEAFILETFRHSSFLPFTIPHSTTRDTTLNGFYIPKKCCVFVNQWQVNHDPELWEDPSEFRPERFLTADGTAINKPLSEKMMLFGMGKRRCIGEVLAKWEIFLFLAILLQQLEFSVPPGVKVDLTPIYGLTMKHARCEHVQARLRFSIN

With `CCCCNc1ccc(C(=O)OCCN(C)C)cc1`, the activity change, negative = inhibition in assay [1] (at 17.2 µM (top of the series)) is -19.5%; in assay [1] (at 38 µM (top of the series)), 22.1%; in assay [2] (at 17.2 µM (top of the series)) it was -27.7%. In addition, in assay [3], the result was inactive. Besides, in assay [4], the Potency was > 46 µM and > 20.6 µM. Moreover, in assay [5], the Potency entry was “inactive”.

For `NC(=O)N1c2ccccc2C=Cc2ccccc21`, the activity change, negative = inhibition in assay [1] (at 17.2 µM (top of the series)) is -5.62% and 13.4%; in assay [2] (at 17.2 µM (top of the series)), 3.6%; in assay [2] (at 38 µM (top of the series)), 3.87%. In addition, the Potency result in [6], in assay [5], in [15], in [16] and in assay [17] was “inactive” each time. For the same molecule, the Potency in [7], in assay [8], in assay [9], in assay [10], in assay [11] and in assay [12] was above 92 µM each time. Further, the molecule was called inactive in assay [3] and in assay [13]. Besides, the activity change, negative = cytotoxicity in assay [14] was -9.01%; in assay [18], 2.97%.

`C[N+](C)(C)CCOC(=O)CCC(=O)OCC[N+](C)(C)C`: the results for the activity change, negative = inhibition in [1] (at 38 µM (top of the series)) and in [2] (at 38 µM (top of the series)) were -1.57% and 1.62%, respectively. For the same molecule, the Potency entry in [6] and in assay [5] was “inactive” in each case. The call in assay [3] was inactive. The Potency in assay [19] and in [4] was above 46 µM in each case.

Turning to `CN=C(NC#N)NCCSCc1nc[nH]c1C`, the values for the activity change, negative = inhibition in assay [1] (at 38 µM (top of the series)) and in assay [2] (at 38 µM (top of the series)) were -4.97% and 6.95%, respectively. The Potency entry in [6], in [5], in [15], in assay [16] and in assay [17] was “inactive” throughout. Moreover, the Potency in [7], in assay [8], in assay [9], in assay [10], in assay [11] and in assay [12] was above 92 µM throughout. The molecule was classed as inactive in [3] and in assay [13]. In addition, the activity change, negative = cytotoxicity is -4.92% in assay [14] and -10.6% in [18].

With `CC(C)[N+](C)(CCOC(=O)C1c2ccccc2Oc2ccccc21)C(C)C`, the activity change, negative = inhibition in assay [1] (at 17.2 µM (top of the series)) was 12.1% and 5.76%; in assay [1] (at 38 µM (top of the series)) it was 3.91%; in assay [2] (at 17.2 µM (top of the series)), -48.1% (active) and -94.6% (active); in assay [2] (at 38 µM (top of the series)) it was -63% (active). In addition, the molecule was classed as inactive in [3]. The Potency in assay [4] is > 46 µM and > 20.6 µM. Besides, in assay [5], the Potency result is “inactive”.

For `O=C1CC2(CCCC2)CC(=O)N1CCCCN1CCN(c2ncccn2)CC1`, the activity change, negative = inhibition in assay [1] (at 17.2 µM (top of the series)) is -0.287%; in [1] (at 38 µM (top of the series)), -2.42%; in assay [2] (at 17.2 µM (top of the series)) it was -9.19%. Moreover, the call in [3] was inactive. Moreover, the Potency entry in [5] is “inactive”.

(Values after PubChem BioAssay (NCATS).)
